This note sets out measurements from PubChem BioAssay AID2314 (National Center for Advancing Translational Sciences (NCATS), 2010).

Screen size: about 300,000 compounds; about 37,000 (12%) were called active. Shown is part of a subset that was picked to be rich in actives. A number with no mark means an inactive call. No stated cut-off is given here; in the data, active means max response mostly above about 13% (no sharp cut-off); inactive means mostly below about 14%.

The assay in a line: Cycloheximide Counterscreen for Small Molecule Inhibitors of Shiga Toxin. Further: read at 38.3 µM for the half of the compounds with a filed dose; 0% is about no effect. Conditions: cell reporter, cycloheximide protein synthesis inhibition counterscreen; hits give high values. (In general: Counterscreens check selectivity or assay interference.)
For `O=C(Cn1cnc2cc([N+](=O)[O-])ccc2c1=O)NC(=O)NCc1ccccc1`, the max response is 5.35%.
As to `Nc1cccc2c1C(=O)N(Cc1nnc(-c3ccccc3Br)o1)C2=O`, the max response was 12.5%.
Under `O=C(CN1CCN(Cc2ccccc2)CC1)Nc1ccc(F)c(F)c1` stands 2.05%; under `O=C(Nc1nnc(SCc2c(Cl)cccc2Cl)s1)C1CCCO1` (stereo not drawn), 28% (active).
The figure for `CCCn1nnnc1NC(=O)COc1ccc(Cl)cc1C` is 14.6%; for `COc1ccccc1CCCNC(=O)C1CCC(=O)N(CCN2CCOCC2)C1` (stereo not drawn) it is -2.68%; for `CCOc1ccc2nc(N(CCCN(C)C)C(=O)c3ccc(C(=O)c4ccccc4)cc3)sc2c1` it is -2.35%.
In the case of `CCc1nn(CCCC(=O)Nc2ccc(C)cc2C)c(=O)c2cc3occc3n12`, the max response is 0.647%.
Under `COc1ccccc1CNC(=O)c1ccc(SC)cc1OC` stands 8.03%; under `COc1cc(NC(=O)CCNC(=O)Cn2ccc3ccccc3c2=O)cc(OC)c1OC`, -5.95%; under `COc1ccc(Cl)cc1CSc1ncn[nH]1`, 1.38%.
On to `Cc1cc(F)ccc1N1CCC(N2CCN(C)C(CCO)C2)CC1` (stereo not drawn), for which the max response is -1.8%.
Turning to `Cc1ccc2c(C)c(C(=O)N3CCC(N4CCC(C(=O)NC5CC5)CC4)CC3)oc2c1`, the max response is 0.384%.
The figure for `Cc1cccnc1NC(=O)CSc1nnc(COc2ccc(C(C)C)cc2)n1C` is -8.69%; for `CC(NCc1nc2ccccc2n1C)C12CC3CC(CC(C3)C1)C2` (stereo not drawn) it is -1.92%.
As to `Cc1ccc(NS(=O)(=O)c2cn(C)c(=O)n(C)c2=O)c(C)c1`, the max response was -0.304%.
The figure for `CCSc1nc2sc3c(c2c(=O)n1-c1ccc(C)cc1)CCN(C)C3` is -1.97%; for `CCCOc1ccc(CNC(=O)C2CCN(c3nn4c(=O)cc(C)nc4s3)CC2)cc1` it is -3.96%; for `CCC(=O)OCc1c(C(F)(F)F)nn(C)c1Oc1cccc(C(F)(F)F)c1` it is -1.08%.
Take `COC(=O)c1scc(C)c1NC(=O)CSc1ccc(Cl)cc1`: the max response was -0.926%.
The figure for `CCC(C)c1ccc(NC(=S)NCc2ccccn2)cc1` (stereo not drawn) is 17.3% (active); for `COc1ccc(OCC(=O)NCCS(=O)(=O)N2CCN(c3ccc(F)cc3)CC2)cc1` it is 13.1%; for `COc1ccc(C2=Nn3c(nnc3-c3ccccc3O)SC2)cc1` it is 38.9% (active).
Take `Cc1cc(C)nc(NC(=O)c2cccc([N+](=O)[O-])c2)c1`: the max response was -2.71%.
The figure for `O=C(CCc1ccccc1)NCc1cccnc1` is 1.47%.
On to `O=C(NCCN1CCCC(O)C1)c1cc(COc2c(F)cccc2F)on1` (stereo not drawn), for which the max response was 9.93%.
With `CN(C)c1ccc(CNC(=O)CN2C(=O)COc3ccc(S(=O)(=O)N4CCCC4)cc32)cc1`, the max response is 9.54%.
Consider `CN(C)C(=O)CCC(=O)N1CCCCC1C(=O)Nc1ccc(Oc2ccccc2F)cc1` (stereo not drawn), for which the max response is -1.6%.
Consider `CCS(=O)(=O)c1ccc(O)c(NC(=O)COc2ccc(Cl)cc2)c1`, for which the max response was -2.47%.
Consider `Cc1occc1C(=O)Nc1cccc(Cn2cccn2)c1`, for which the max response is 10.7%.
The figure for `CCCCc1ccc(NC(=S)N2CCCC(CO)C2)cc1` (stereo not drawn) is 39.3% (active); for `Cc1ccc2nc(N(CCN(C)C)C(=O)C3=COCCO3)sc2c1` it is 30.5% (active).
The figure for `O=C(c1cc(-c2ccncc2)nc2ccccc12)N1CCC2(CC1)OCCO2` is 2.43%; for `O=C(Nc1n[nH]c(C(F)(F)F)n1)c1cccs1` it is -2.4%.
Consider `O=C(NCCN1CCOCC1)c1ccc2c(c1)ncn2C1CCCC1`, for which the max response is 1.03%.
The figure for `O=C(CSC(=S)N1CCOCC1)c1cc(Br)cc(Br)c1O` is -5.21%; for `Cc1nc(-c2ccccc2)sc1C(=O)/C=C/N(C)C` it is 45.3% (active).
Under `Cc1ccc(OCc2nnc(SC3CCc4ccccc4C3=O)n2C)cc1` (stereo not drawn) stands 4.12%.
Take `CCOC(=O)C1=C(O)/C(=C/c2ccc(OCC(=O)Nc3ccc(C)cc3)cc2)N=C1C`: the max response is -7%.
The figure for `CC(C)(O)C#Cc1ccc(CN2CCC(CO)(CCc3ccccc3)CC2)cc1` is -2.91%; for `COc1ccc(C(C)NC(=S)NC2CCCCC2)cc1OC` (stereo not drawn) it is -2.46%; for `Cc1ccccc1Nc1nc(-c2cccnc2)cs1` it is 40.6% (active).
On to `Cc1sc2ncnc(Sc3nc4ccccc4s3)c2c1C`, for which the max response was -3.1%.
With `O=C(CSCc1cccs1)N1CCCC1`, the max response is 31.1% (active).
Under `O=C(NCCCN1CCCCC1)C1CCCN(c2ncnc3c2nc2n3CCCCC2)C1` (stereo not drawn) stands -1.32%; under `CCCNC(=O)CCc1c(C)nc2c(c(C)nn2-c2ccc(C)cc2)c1C`, -2.97%.
Consider `COCCC(=O)N1CCC(Oc2ccc(C(=O)NCc3ccon3)cc2)CC1`, for which the max response is 2.55%.
Under `CCCCNC(=O)N(O)C1N(/N=C/c2ccccc2O)C(=S)SC1(C)C` (stereo not drawn) stands 40.5% (active); under `C/C(=N/NS(=O)(=O)c1ccccc1)c1ccc(NC(=O)C(F)(F)F)cc1`, 1.13%.
For the compound `O=C(CCCC(=O)N1CCN(c2cccc(Cl)c2)CC1)c1ccccc1`, the max response is 19.7% (active).
Under `S=c1[nH]c2ccccc2c2ccccc12` stands 1.83%.
Regarding `O=C1N=C(N2CCc3ccccc3C2)S/C1=C\c1ccc(O)cc1`, the max response is 10.4%.
`CC(C)N1CCC(NC(=O)Nc2ccccc2)CC1`: the max response was -2.49%.
Under `C/C(=N\NC(=O)c1cccnc1)c1ccc(-n2ccnc2)cc1` stands -1.63%; under `COc1ccc(N=Nc2ccc(O)c(P(=O)(c3ccccc3)c3ccccc3)c2)cc1`, -8.38%.
The figure for `CC(Oc1ccc(F)cc1)C(=O)N1CCN(c2ncccn2)CC1` (stereo not drawn) is -2.63%.
Under `COC(=O)c1ccc(S(=O)(=O)N2CCc3ccccc3C2)cc1` stands -0.876%.
On to `Cc1c(CCO)sc[n+]1CC(=O)OC12CC3CC(CC(C3)C1)C2`, for which the max response is -2.92%.
With `COc1ccc(C(=O)Nc2ccccc2C(=O)N/N=C/c2ccc(O)c(OC)c2)cc1`, the max response is -7.9%.
Under `CC(=O)Nc1ccc(S(=O)(=O)N2CCC(C(=O)NC3CC3)CC2)cc1` stands -6.68%; under `COc1ccc(C(=O)NCCc2ccc(S(N)(=O)=O)cc2)cc1OC`, 9.83%.
The figure for `O=C(CSc1nnc2n1CCCN2)c1ccccc1` is 38.3% (active); for `Cc1cc(-c2ccc(C)c(S(=O)(=O)NC(C)Cc3ccco3)c2)on1` (stereo not drawn) it is 17.2%.
The figure for `Cc1cc(Nc2ccccc2)n(C(=O)c2ccc(N)cc2)n1` is 24% (active); for `COc1ccc(-c2nc3ccccc3c(=O)n2CCc2ccc(O)cc2)cc1` it is 17.7%.
Regarding `CC(=O)/C(=N\Nc1ccc(Cl)cc1Cl)Sc1cccc2cccnc12`, the max response was 19.1% (active).
The figure for `Cc1ccc(S(=O)(=O)Cc2cc(-c3ccc(Cl)cc3)no2)cc1` is 0.779%; for `CC1(C)C2CCC1(CS(=O)(=O)NCCc1c[nH]c3ccccc13)C(=O)C2` (stereo not drawn) it is -4.31%.
The figure for `c1c2c(cc3sc(N4CCCCC4)nc13)OCCO2` is 25.6% (active); for `CN(C)c1ccc(S(=O)(=O)NCC(=O)NCC2CCCCC2)cc1[N+](=O)[O-]` it is -5.92%; for `CN(CC(=O)O)S(=O)(=O)c1ccc2oc3ccccc3c2c1` it is 1.18%.
Take `CN(CC(=O)N1CCN(c2ccccc2)CC1)S(=O)(=O)c1cccs1`: the max response is 29% (active).
Consider `COc1ccc(C(C)C)cc1S(=O)(=O)Nc1ncn[nH]1`, for which the max response is -4.29%.
In the case of `Cc1ccc(-c2nc(C)sc2CC(=O)O)cc1`, the max response was -1.04%.
On to `COc1cccc(C2Nc3cccc4cccc(c34)N2)c1`, for which the max response is 1.12%.
The figure for `CCOc1ccc(NC(=O)COc2ccc(C(=O)NC3CCCc4ccccc43)cc2OC)cc1` (stereo not drawn) is -1.56%; for `COc1cccc(N(CC(=O)NC2CCCCCC2)S(=O)(=O)c2ccccc2)c1` it is 1.89%.
With `OC(COc1ccc(CN2CCSCC2)cc1)CN1CCCCC1` (stereo not drawn), the max response is 0.684%.
The figure for `CCOC(=O)C(Cc1ccc(N)cc1)N1C(=O)c2ccccc2C1=O` (stereo not drawn) is 15%; for `CC(=O)c1cc(-c2ccccc2)n(CCC(=O)NC2CCCCCC2)c1C` it is -2.48%.
With `CC(C)(C)C(=O)CN1C2=NCCN2c2ccccc21`, the max response was -2.32%.
Under `CC(C)C(=O)N1CC(=O)Nc2ccc(F)cc2C1c1ccc(F)cc1` (stereo not drawn) stands 0.988%; under `CCC(C)Sc1nc2c(cnn2-c2ccc(F)cc2)c(=O)[nH]1` (stereo not drawn), 3.85%.
On to `Cc1cc(C(=O)N/N=C/c2ccccc2[N+](=O)[O-])c(C)o1`, for which the max response is 35% (active).
With `Cc1cnc(CN(C)C(=O)CC2C(=O)NCCN2Cc2cccc(F)c2F)[nH]1` (stereo not drawn), the max response is 3.11%.
The figure for `CCOc1ccc(NC(=O)Nc2cc(C)ccc2OC)cc1` is 25.4% (active); for `CCOC(=O)c1sc(NC(=O)CSc2nc(C)cc(C(F)(F)F)n2)c(C#N)c1C` it is 1.11%.
Under `Cc1cccc(Nc2nc3c(S(=O)(=O)c4ccccc4)nnn3c3ccccc23)c1C` stands -2.93%; under `COc1nc(NCc2ccc(Cl)cc2)nc(OC)n1`, 9.12%; under `Cc1cc2cc(CNC(=O)c3ccc(S(=O)(=O)N4CCOCC4)cc3)ccc2[nH]1`, -2.1%.
Under `N#Cc1c(-c2ccccc2)nc(SCc2cccc(C(F)(F)F)c2)[nH]c1=O` stands 4.14%; under `O=C(Nc1cccc([N+](=O)[O-])c1)N1CCc2ccccc2C1`, 51.1% (active).
Regarding `c1ccc2c(NC3C4CC5CC(C4)CC3C5)nc(N3CCOCC3)nc2c1` (stereo not drawn), the max response was -3.82%.
